Each structure is given as a SMILES string. The whole screen tested about 1,300 compounds, of which about 270 (21%) were called active. A selection follows. Potency and affinity values are given separately. A number with no mark means an inactive call. No rule for the calls is given here.

The nature of the experiment: cytotoxicity in parental SK-MEL-5 melanoma cells – cell-based, CellTiter-Glo, cherry-picked, set 3, orthogonal assay for MITF inhibitor project, dose response (AID 493240). As to conditions: SK-MEL-5 viability, ATP luminescence (CellTiter-Glo), 24 h; series mostly up to 35 µM; activity change, negative = viability loss: at the top concentration.
On to `Cc1ccc(-c2cn3cc(C)ccc3n2)cc1`, for which the “activity change, negative = viability loss” value was -17.5%.
The same measure for `O=C(O)c1cccc(NC(=S)N/N=C/c2ccccn2)c1`: -4.83%.
Under `CC1=NOC(=O)/C1=C\c1ccc(-c2cccc(Cl)c2)o1` stands -12.6%; under `CC(C)[C@H](NC(=O)OC(C)(C)C)c1nnc(S(=O)(=O)Cc2c(F)cccc2Cl)o1`, -44.2%; under `C/C(=N\NC(=O)C1COc2ccccc2O1)c1ccccn1` (centres undefined), -29.1%.
For the molecule `Cc1cc(C)c2c(N)c(C(=O)Nc3ncc(C)s3)sc2n1`, the “activity change, negative = viability loss” value is -29.7%.
Under `CC(OC(=O)c1ccc([N+](=O)[O-])s1)C(=O)NC1CCCCC1C` (centres undefined) stands 1.2%.
Under `Clc1c(-c2ccccc2)nc2ccccn12` stands -2.85%; under `Cn1nnnc1Sc1ncnc2scc(-c3ccc[nH]3)c12`, -22.3%; under `C=C1CCC[C@]2(C)C[C@H]3OC(=O)C(CN4CCCCC4CO)[C@H]3CC12` (some centres undefined), 20.2%.
In the case of `CCOc1cc(/C=C2/NC(=S)NC2=O)ccc1OCc1ccc([N+](=O)[O-])cc1`, the “activity change, negative = viability loss” value is -31.2%.
The same measure for `COc1cc(/C=N/NS(=O)(=O)c2ccc(C)cc2)ccc1OCc1cccc(C(=O)O)c1`: 6.32%; for `COc1cc(/C=N/NS(=O)(=O)c2ccc3ccccc3c2)ccc1OCc1ccc(C(=O)O)cc1`: 0.683%; for `CCOc1cc(/C=N/Nc2cccc(C(=O)O)c2)ccc1OC(=O)c1ccccc1`: -4.54%.
With `O=C(Cn1nnc(-c2ccccc2Cl)n1)N1CCCCC1`, the “activity change, negative = viability loss” value is 7.72%.
On to `CC(C)OC(=O)CSc1nc2cc3c(cc2cc1C#N)OCO3`, for which the “activity change, negative = viability loss” value is -2.87%.
The same measure for `CCOc1ccc(OCc2ccc(C(=O)N/N=C(\C)c3ccccn3)cc2)cc1`: -41.8%.
Turning to `C/C(=N\NC(=O)Cc1ccc(Cl)cc1)c1ccccn1`, the “activity change, negative = viability loss” value was -31.1%.
Under `O=C(Nc1nc2ccccc2s1)Nc1ccc(F)cc1F` stands 3.41%; under `O=C(N/N=C/c1ccccc1)c1ccco1`, -4.03%; under `O=C(Nc1ccccc1)O/N=C/c1ccc(F)cc1`, -11.8%.
Under `CCC(=O)OCCNc1cc(Sc2nc3ccccc3[nH]2)c2nonc2c1[N+](=O)[O-]` stands -31.7%; under `Cc1cc(C)nc(S/C=C/C(=O)c2ccccc2F)n1`, -22.5%; under `CC(=O)N/C(N)=N/c1nc2cc(C)ccc2o1`, -5.21%.
As for `COc1ccccc1N1CCN(/N=C/c2ccc([N+](=O)[O-])cc2)CC1`, the “activity change, negative = viability loss” value is 5.48%.
Under `CN(c1ccc(O)cc1)c1nc(O)c(C2=c3ccccc3=NC2=O)s1` stands 2.68%; under `CCOC(=O)C1CCCN(C(=O)C2CCN(S(=O)(=O)CC)CC2)C1` (centres undefined), 4.63%.
The same measure for `Nc1ccc(-c2nc3ccc(C(=O)O)cc3s2)cc1`: -9.29%; for `Cn1c(COc2ccccc2)nc2ccccc21`: -6.39%.
The same measure for `COCc1nc(-c2ccc(-c3ccccc3)nc2OC)no1`: -1.92%; for `Brc1cccc(/C=N/Nc2nn[nH]n2)c1`: 4.62%.
On to `CC(C)=CCc1c(O)ccc2c1OC(c1ccc(O)c(O)c1)CC2=O` (centres undefined), for which the “activity change, negative = viability loss” value is -7.03%.
`O=C(Nc1cc2c(cc1Cl)OCCO2)c1ccco1`: the “activity change, negative = viability loss” value is 6.8%.
Under `COc1ccc(-n2c(C)cc(C(=O)CCl)c2C)cc1` stands -44.3%; under `CCOc1ccc(-n2c(C)cc(C(=O)CCl)c2C)cc1`, -41.3%; under `CCN(CC)CC(=O)Nc1scc2c1c(=O)oc1ccccc12`, 9.99%.
For the molecule `CCN(Cc1ccc(OC)c(F)c1)C(=O)CCl`, the “activity change, negative = viability loss” value was -6.7%.
Under `COc1ccccc1N(C(=O)CCl)c1cn(C(C)=O)c2ccccc12` stands -32.2%.
Turning to `O=C(c1ccc(F)cc1)C(CN1CCOCC1)c1ccccc1` (centres undefined), the “activity change, negative = viability loss” value was -14.1%.
The same measure for `Cn1nnnc1Sc1ncnc2scc(-c3ccc(F)cc3)c12`: -16.3%; for `Cn1nnnc1Sc1ncnc2scc(-c3ccsc3)c12`: -1.66%; for `O=C(NC1=NCCS1)c1ccc(Cl)c(Cl)c1`: -7.94%.
Under `O=C(Nc1ccc2nc(-c3ccccc3)[nH]c2c1)c1ccco1` stands -12%; under `O=C(/C=C\Nc1ccc2c(c1)OCO2)c1ccccn1`, -44.2%.
For `COc1ccc(C(=O)/C=C/Nc2ccccn2)cc1`, the “activity change, negative = viability loss” value was -36.9%.
Turning to `CCN(CC)Cc1c(O)ccc2c1O/C(=C\C=C\c1ccccc1)C2=O`, the “activity change, negative = viability loss” value is -2.2%.
Under `Cc1cc(/C=C(\C#N)C(=O)O)c(C)n1CC(C)C` stands 12.1%.
For the molecule `CN(C)c1ccc(/C=N\NC(=O)c2cccc3cc[nH]c23)cc1`, the “activity change, negative = viability loss” value is 7.77%.
Under `Cc1ccc(-c2nc(C#N)c(NCc3ccco3)o2)cc1` stands -10%.
The same measure for `COc1ccccc1/C=C/C=N/NC(=O)c1cccs1`: 2.03%; for `O=C(Nc1ccc2oc(-c3cccnc3)nc2c1)c1ccc([N+](=O)[O-])o1`: -13.7%.
The same measure for `Cc1ccccc1OCC(=O)Nc1cccc(C(=O)O)c1`: -8.49%.
With `Cc1cc(NC(=O)c2ccc([N+](=O)[O-])o2)ccc1NC(=O)c1ccco1`, the “activity change, negative = viability loss” value is -34.3%.
Under `CC(C)c1ccc(/C=C2\SC(=S)N(CCC(=O)N3CCCCC3CCO)C2=O)cc1` (centres undefined) stands -2.33%; under `CN(C)S(=O)(=O)c1cccc(NC(=O)CSc2nc3c(cc2C#N)C(=O)CC(C)(C)C3)c1`, -14.6%.
The same measure for `O=C(CCC(=O)c1ccc[nH]1)c1ccc(Cl)cc1`: -5.44%.
The same measure for `CCOC(=O)N1CCN(C(=O)c2ccc(Cn3c(=S)[nH]c4ccc(Br)cc4c3=O)cc2)CC1`: -37%; for `C=CCNc1nc(-c2ccccn2)nnc1-c1ccccc1`: -21.7%; for `Cc1cc(C)c2nc3nc(C)cc(C)c3c(N)c2c1`: -25.4%.
For `N#C/C(=C\C=C\c1ccccc1[N+](=O)[O-])C(=O)NCc1ccccc1`, the “activity change, negative = viability loss” value is -18.2%.
Take `Cc1cc(Cl)ccc1OCCCC(=O)N1CCOCC1`: the “activity change, negative = viability loss” value was -12%.
As to `Cc1cccc(N(O)C(=O)Nc2cccc(Cl)c2)c1`, the “activity change, negative = viability loss” value is -4.38%.
For `Nc1c(-c2ccccc2)cnc2c(-c3ccccc3)cnn12`, the “activity change, negative = viability loss” value is -13.3%.
Under `CC(=O)c1ccc(Sc2nnnn2-c2ccccc2)c([N+](=O)[O-])c1` stands -8.68%; under `Cc1ccc(-c2noc(-c3ccno3)n2)cc1`, -0.841%.
The same measure for `Cc1cc(-n2c(C)cc(C(=O)CCl)c2C)no1`: -18.2%; for `Cc1ccc(OCCCCN2CCCCC2)c(Br)c1`: -4.91%.
The same measure for `Clc1ccccc1CSc1nnc(-c2ccncc2)o1`: -11.6%; for `c1ccc(C[n+]2cccc3c4ccccc4ccc32)cc1`: -37.1%; for `CS(=O)(=O)c1ccc2nc(NC(=O)c3ccccc3)sc2c1`: -12.4%.
Turning to `CC1(C)Cc2c(sc(NC(=O)c3ccc4ncsc4c3)c2C(N)=O)C(C)(C)N1`, the “activity change, negative = viability loss” value was -34.2%.
Consider `CCCN(CCC)C1=CC(=[N+]2CCCC2)CC(C)(C)C1`, for which the “activity change, negative = viability loss” value is -30.5%.
Take `Cc1nc(Sc2nnnn2C)c2c3c(sc2n1)CCC3`: the “activity change, negative = viability loss” value was -24.1%.
For the molecule `COC(=O)c1ccc(-n2c(C)cc(C(=O)CCl)c2C)cc1`, the “activity change, negative = viability loss” value was -49.6%.
On to `Cc1ccc2c(c1)COc1c3ccc(C(=O)O)cc3nn1-2`, for which the “activity change, negative = viability loss” value is -36.1%.
The same measure for `Nc1c(-c2ccc(Cl)cc2)nnn1-c1ccccc1`: -10.9%; for `Nc1ccc(-c2cc3ccccc3c(=O)o2)cc1`: -23.3%.
The same measure for `Cc1ccc(NC(=O)c2cc(N3C(=O)C=CC3=O)ccc2N2CCOCC2)cc1`: -28.6%; for `COc1cc(OC)cc(-c2oc(=O)c3cc(OC)c(OC)cc3c2C(F)(F)F)c1`: 5.28%; for `O=C1c2ccccc2CN1c1ccccc1`: -2.83%.
Consider `Cn1c(/C=C/c2cccc([N+](=O)[O-])c2)c([N+](=O)[O-])c(=O)n(C)c1=O`, for which the “activity change, negative = viability loss” value was -4.42%.
With `O=C(O)c1cccc(NC(=O)c2cccc(NC(=O)C3CCCO3)c2)c1` (centres undefined), the “activity change, negative = viability loss” value is -11.9%.
Under `N#Cc1nc(/C=C/c2ccccc2)oc1NCCCN1CCOCC1` stands -14.3%; under `Oc1cc(NCCN2CCOCC2)cc2cccnc12`, -56.1%.
The same measure for `CC(C)(C)c1cc(NCCCn2ccnc2)n2ncc(-c3ccccc3)c2n1`: -5.35%; for `O=c1c(Cl)c(Cl)cnn1Cc1ccc(F)cc1`: 2.13%; for `Cc1c(NC(=O)C(C)OC(=O)c2ccc([N+](=O)[O-])s2)c(=O)n(-c2ccccc2)n1C` (centres undefined): 6.54%.
The same measure for `Cc1cc(Sc2ncnc(N)c2[N+](=O)[O-])ncn1`: -23.4%.
For `Cc1ccc(OCC(=O)Nc2ccccc2F)cc1`, the “activity change, negative = viability loss” value is 4.09%.
Under `Fc1cccc(Cl)c1CSc1nnc(-c2ccncc2)o1` stands 12.6%; under `CN(CCC#N)C(=O)COC(=O)c1ccccc1C(=O)c1ccc(Cl)c([N+](=O)[O-])c1`, -14.9%; under `CCOC(=O)N1C(=O)[C@](CC)(c2ccccc2)N1C(=O)OCC`, -16.8%.
Under `CC(C)C(=O)Nc1cccc(NC(=O)c2cc3ccccc3o2)c1` stands -5.61%; under `Cc1ccc(NC(=O)c2cc3ccccc3oc2=O)cc1S(=O)(=O)N(C)C`, -2.98%.
Under `Cc1ccc(S(=O)(=O)Nc2cccc3cccnc23)cc1` stands 12.9%; under `COc1ccc(N/N=C/c2c(C(=O)O)ccc3ccccc23)cc1`, -18.1%.
Turning to `CC1C/C(=C\c2cccnc2)C(=O)/C(=C/c2cccnc2)C1` (centres undefined), the “activity change, negative = viability loss” value is -9.76%.
As to `C=C1C(=O)C=C[C@]2(C)C[C@@H]3OC(=O)[C@](C)(O)[C@H]3C[C@@H]12`, the “activity change, negative = viability loss” value was -25.9%.
For `Cc1ccc2nc(NC(=O)c3ccc(Br)o3)sc2c1`, the “activity change, negative = viability loss” value is -6.22%.
The same measure for `CC(C)C(NC(=O)OCc1ccccc1)C(=O)OCC(=O)N1CCCCC1` (centres undefined): 11.4%; for `CCc1ccc(Nc2nc(C)cc(C)n2)cc1`: -4.01%; for `CCOC(=O)c1ccc(NC(=O)c2nc(S(=O)(=O)Cc3ccccc3)ncc2Cl)cc1`: -33.5%.
As to `CCOC(=O)c1ccc(NC(=O)Cc2cccs2)cc1`, the “activity change, negative = viability loss” value was -5.41%.
The same measure for `Cc1cc(O)ccc1Nc1nc(-c2cccnc2)cs1`: -1.37%.
Under `Cc1c(C#N)c(O)n(CCO)c(=O)c1N=Nc1ccc2c(c1)COC2=O` stands -30.3%.
As to `N#Cc1cnc2sc3ccccc3n2c1=N`, the “activity change, negative = viability loss” value was -13.4%.
Under `O=C(NCCSc1ccccc1)c1ccccc1F` stands -5.63%; under `COCn1c(COc2ccccc2)nc2ccccc21`, -33.2%; under `O=C(N/N=C/c1cccc(Oc2ccc([N+](=O)[O-])cc2[N+](=O)[O-])c1)c1cncc(Br)c1`, -16%.
Under `CN(C)c1ccc(NC(=O)Nc2ccc3c(c2)nnn3C)cc1` stands 6.96%; under `CC1Cc2ccccc2N1C(=O)c1ccc(Br)o1` (centres undefined), -35.6%; under `O=C(c1cc2ccccc2oc1=O)N1CCN(c2ncccn2)CC1`, -6.63%.
Regarding `Cc1ccc(OCC(=O)Nc2cccc(C)n2)c(C)c1`, the “activity change, negative = viability loss” value is 11.2%.
The same measure for `CN(c1cccc(NC(=O)COc2ccc(Cl)cc2Cl)c1)S(C)(=O)=O`: -2.24%; for `CCOc1ccccc1-c1nc(-c2ccc(C)nc2OC)no1`: -0.189%; for `C=CCNC(=O)c1ccc2nc(Cc3ccc(OC)cc3)oc2c1`: 1.33%.
Under `O=C(Nc1nc2cc3c(cc2s1)OCO3)C1=COCCO1` stands -32.8%; under `O=C(/C=C/c1ccc(Cl)cc1)c1ccc([N+](=O)[O-])o1`, -38.6%.
The same measure for `CCOCCCNC(=O)/C(C#N)=C/c1ccc(Cl)c([N+](=O)[O-])c1`: -34.9%.
`Cc1nc2cc(NC(=O)Nc3cccc([N+](=O)[O-])c3)ccc2n1C`: the “activity change, negative = viability loss” value was -6.54%.
Under `O=C(Cc1ccccc1)Nc1ccc(NC(=O)c2ccco2)nc1` stands -8.09%.
For the molecule `CN(C)/C=N/c1ncc(C(=O)c2ccccc2)s1`, the “activity change, negative = viability loss” value was -12.3%.
The same measure for `C=C1C(=O)O[C@@]23[C@H]1CC[C@@H](C)[C@@H]2CC[C@@]1(C)O[C@@H]31`: 6.52%.
The same measure for `COc1ccc2oc3ccc(OC)cc3c(=O)c2c1`: -16.6%.

The values above are taken from PubChem BioAssay AID493240 (Broad Institute, 2011).
